Reference: PubChem BioAssay AID1159580 (chemical genetic matrix, 2015)
Values joined by “and” are separate entries in the source; they are usually repeats but may differ in a detail not shown here. Equal entries are not always repeated. The campaign covered roughly 5,500 compounds. About 2,000 (36%) were called active. Roughly 18% stayed inconclusive and do not appear here. Rule as the data show it: active = normalized growth mostly below about 0.91 (no sharp cut-off); inconclusive = no clear call, values can overlap the other calls; inactive = mostly above about 0.92. The list shows a part of the results.

Assay: chemical genetic growth profiling, strain panel (AID 1159580);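 also: tested at 20 µM; growth read once vehicle control cultures reached saturation at 30 °C; 1 = growth at the plate median or of vehicle wells; lower values mean less growth of the strain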
Details: S. cerevisiae deletion strains, growth OD

Measured: normalized growth

NCCc1ccc(O)cc1
inactive: locus YAL021C, strain ccr4, stronger effect = lower value 0.995 | locus YAL026C, strain drs2, stronger effect = lower value 0.963 | locus YAL030W, strain snc1, stronger effect = lower value 0.989 | locus YAL040C, strain CLN3, stronger effect = lower value 0.988 | locus YBL061C, strain skt5, stronger effect = lower value 0.975 | locus YBR009C, strain hhf1, stronger effect = lower value 0.985 | locus YBR021W, strain FUR4, stronger effect = lower value 0.97 | locus YBR023C, strain chs3, stronger effect = lower value 0.98 | locus YBR171W, strain sec66, stronger effect = lower value 0.957 | locus YBR229C, strain ROT2, stronger effect = lower value 0.999 | locus YBR231C, strain swc5, stronger effect = lower value 0.961 | locus YBR279W, strain paf1, stronger effect = lower value 0.983 | locus YCL011C, strain gbp2, stronger effect = lower value 0.997 | locus YCL016C, strain dcc1, stronger effect = lower value 1.01 | locus YCL029C, strain bik1, stronger effect = lower value 1.01 | locus YCL061C, strain MRC1 (second series), stronger effect = lower value 1.01 | locus YCL069W, strain vba3, stronger effect = lower value 0.99 | locus YCR088W, strain abp1, stronger effect = lower value 0.972 | locus YDL005C, strain med2, stronger effect = lower value 0.972 | locus YDL035C, strain GPR1, stronger effect = lower value 1.01 | locus YDL040C, strain nat1, stronger effect = lower value 0.984 | locus YDL074C, strain BRE1, stronger effect = lower value 0.99 | locus YDL101C, strain DUN1, stronger effect = lower value 1 | locus YDL185W, strain tfp1, stronger effect = lower value 1 | locus YDL192W, strain arf1, stronger effect = lower value 1 | locus YDR001C, strain nth1, stronger effect = lower value 0.975 | locus YDR069C, strain doa4, stronger effect = lower value 0.945 | locus YDR101C, strain arx1, stronger effect = lower value 0.991 | locus YDR137W, strain rgp1, stronger effect = lower value 0.981 | locus YDR150W, strain NUM1, stronger effect = lower value 1.01 | locus YDR159W, strain sac3, stronger effect = lower value 0.905 | locus YDR162C, strain NBP2, stronger effect = lower value 1.01 | locus YDR195W, strain ref2 0.928 | locus YDR297W, strain sur2, stronger effect = lower value 0.978 | locus YDR318W, strain mcm21, stronger effect = lower value 0.997 | locus YDR334W, strain swr1, stronger effect = lower value 0.967 | locus YDR335W, strain msn5, stronger effect = lower value 0.983 | locus YDR363W, strain ESC2, stronger effect = lower value 1.01 | locus YDR388W, stronger effect = lower value 1 | locus YDR392W, strain spt3, stronger effect = lower value 0.935 | locus YDR502C, strain sam2, stronger effect = lower value 0.989 | locus YEL003W, strain gim4, stronger effect = lower value 0.969 | locus YEL037C, strain rad23, stronger effect = lower value 0.977 | locus YEL061C, strain CIN8 (second series), stronger effect = lower value 0.975 | locus YEL061C, strain CIN8, stronger effect = lower value 1 | locus YER002W, strain NOP16, stronger effect = lower value 0.994 | locus YER015W, strain faa2, stronger effect = lower value 0.994 | locus YER016W, strain bim1, stronger effect = lower value 0.985 | locus YER110C, stronger effect = lower value 0.993 | locus YER111C, strain swi4, stronger effect = lower value 0.981 | locus YER155C, strain BEM2 (second series), stronger effect = lower value 0.951 | locus YER155C, strain BEM2, stronger effect = lower value 1.01 | locus YER167W, strain BCK2, stronger effect = lower value 1 | locus YFR010W, strain ubp6, stronger effect = lower value 0.957 | locus YGL078C, strain dbp3, stronger effect = lower value 0.994 | locus YGL086W, strain mad1, stronger effect = lower value 0.966 | locus YGL167C, strain pmr1, stronger effect = lower value 0.972 | locus YGL173C, strain kem1, stronger effect = lower value 0.964 | locus YGL227W, strain vid30, stronger effect = lower value 0.978 | locus YGL240W, strain doc1, stronger effect = lower value 0.96 | locus YGL248W, strain PDE1, stronger effect = lower value 1.01 | locus YGL253W, strain hxk2, stronger effect = lower value 0.972 | locus YGR078C, strain PAC10, stronger effect = lower value 1.01 | locus YGR135W, strain pre9, stronger effect = lower value 0.997 | locus YGR229C, strain SMI1, stronger effect = lower value 1.01 | locus YGR252W, strain gcn5, stronger effect = lower value 1.01 | locus YHR013C, strain ard1, stronger effect = lower value 0.97 | locus YHR027C, strain rpn1, stronger effect = lower value 0.99 | locus YHR030C, strain SLT2, stronger effect = lower value 1 and 0.976 | locus YHR079C, strain IRE1 (second series), stronger effect = lower value 0.994 | locus YHR079C, strain IRE1, stronger effect = lower value 0.976 | locus YHR094C, strain hxt1, stronger effect = lower value 1.01 | locus YHR129C, strain ARP1, stronger effect = lower value 1.01 | locus YHR142W, strain chs7, stronger effect = lower value 0.982 | locus YHR200W, strain rpn10, stronger effect = lower value 1.03 | locus YIL066C, strain RNR3, stronger effect = lower value 1.01 | locus YIL073C, strain SPO22, stronger effect = lower value 0.985 | locus YIL125W, strain kgd1, stronger effect = lower value 0.985 | locus YIR030C, strain dcg1, stronger effect = lower value 0.996 | locus YJL092W, strain hpr5, stronger effect = lower value 0.973 | locus YJL095W, strain BCK1 (second series), stronger effect = lower value 0.978 | locus YJL095W, strain BCK1, stronger effect = lower value 1.01 and 0.995 | locus YJL115W, strain asf1, stronger effect = lower value 0.963 | locus YJL129C, strain trk1, stronger effect = lower value 0.967 | locus YJL134W, strain LCB3, stronger effect = lower value 1.01 | locus YJL154C, strain vps35, stronger effect = lower value 0.975 | locus YJL164C, strain tpk1, stronger effect = lower value 0.998 | locus YJL166W, strain qcr8, stronger effect = lower value 0.986 | locus YJL168C, strain set2, stronger effect = lower value 1 | locus YJL187C, strain SWE1 (second series), stronger effect = lower value 1.01 | locus YJL187C, strain SWE1, stronger effect = lower value 0.984 | locus YJR043C, strain POL32, stronger effect = lower value 1.02 | locus YJR066W, strain TOR1, stronger effect = lower value 0.932
